LDHA inh: LDHA (human) enzyme inhibition | activity change, % (values are at about 110 or 230 µM) | AID 1347041 | purified LDHA, NADH/diaphorase-resazurin fluorescence; active compounds read low | P00338 | 0.15% of 480,000 active; in the data active = activity change below about -30%; inconclusive = mostly about -25% to -30%
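Enzyme activity of human lactate dehydrogenase 5 (2 nM; 0.06 mM NADH, 0.2 mM pyruvate, 5 min, RT) is measured via a resazurin/diaphorase fluorescence readout of residual NADH.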
pAkt inh: Akt phosphorylation inhibition; Neuro2A IGF-stimulated pAkt S473 HTRF, 20 min; active compounds read low; activity change, % for hits at 50 µM; 0.32% of 360,000 active; in the data active = activity change below about -80%; inconclusive = mostly about -51% to -80%
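Neuro2A cells (4,500/well, DMEM with 0.5% FBS) were treated with compound at a single 50 µM final concentration, stimulated with 6 nM IGF for 20 min at 37 °C, and lysed. Phospho-Akt Ser473 was read by HTRF as 665/615 ratio ×10^4.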
DRD3 antagonist: antagonists of human D3 dopamine receptor; 2.5% of 360,000 active; AID 652054; max response, negative = inhibition, %; P35462; D3R cells, DiscoveRx beta-arrestin luminescence, antagonist mode; active compounds read low; in the data active = max response below about -50%; inconclusive = no clear call, values can overlap the other calls
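Cells expressing the human receptor were seeded at 1500 cells/well, incubated overnight at 37 degrees C in 5% CO2, then exposed to library compounds with dopamine controls for 90 minutes at 37 degrees C before luminescent detection.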
D3 ag: D3 dopamine receptor (human) agonism; D3R DiscoveRx beta-arrestin cells, luminescence, 90 min; max activation, %; 0.58% of 410,000 active; in the data active = max activation above about 30%
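Agonist-mode cell screen: cells plated at 1500/well and incubated overnight at 37 °C, then exposed to library compounds for 90 min at 37 °C. Detection reagent was added for 30–60 min at room temperature, and luminescence was read.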
PI4K2A inh: PI4K2A (human) kinase inhibition; Q9BTU6; purified PI4K2A, ADP-Glo luminescence, 1 h; active compounds read low; activity change, negative = inhibition, % at 76.9 µM; 0.13% of 420,000 active; AID 1346378; in the data active = activity change below about -50%; inconclusive = mostly about -30% to -49%
Target sequence (Q9BTU6 whole entry, looked up): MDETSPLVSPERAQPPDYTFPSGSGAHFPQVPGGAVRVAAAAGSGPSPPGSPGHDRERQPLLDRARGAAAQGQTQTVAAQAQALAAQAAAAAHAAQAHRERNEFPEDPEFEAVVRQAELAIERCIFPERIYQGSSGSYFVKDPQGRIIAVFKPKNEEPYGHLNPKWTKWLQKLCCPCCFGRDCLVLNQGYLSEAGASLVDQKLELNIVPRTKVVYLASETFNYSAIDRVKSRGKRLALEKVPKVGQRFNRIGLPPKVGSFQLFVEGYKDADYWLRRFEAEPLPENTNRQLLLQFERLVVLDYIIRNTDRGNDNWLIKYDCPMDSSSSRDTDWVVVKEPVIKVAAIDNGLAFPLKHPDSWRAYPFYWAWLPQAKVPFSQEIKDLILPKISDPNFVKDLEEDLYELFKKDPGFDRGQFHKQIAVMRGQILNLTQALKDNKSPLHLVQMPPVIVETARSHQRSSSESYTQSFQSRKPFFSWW
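ADP-Glo luminescence measured ADP generated by PI4K2A enzyme (4 ug/mL before mixing) with 1.2 mM PI substrate (pre-mix) and 300 microM ATP (pre-mix). Tris pH7.5 buffer with MgCl2, Triton X-100; 1 h reaction at ambient temperature.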
RGS4 inh: human RGS4 inhibition; 0.039% of 390,000 active; Transcreener GDP fluorescence polarization, RGS4-accelerated GTP hydrolysis; Potency, µM (series often up to 114 µM), usual class: inhibitors; P49798; active = well fitted inhibition curve with a large enough effect; inconclusive = small, poorly fitted or top-dose-only effect; inactive = no such curve, though single readings can be large or run the other way; note: nearly all actives have a fitted effect of over 75% in size
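MLSMR compounds (23 nl, pin-transferred) preincubated 10 min at room temperature with a 500nM (2x) first reagent, then RGS4 at 900nM (2x) plus Transcreener GDP mix added; fluorescence polarization (620/688 nm) read before and after 90 min at 30 °C.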
Of the large screens only hits and unclear results are named; the others gave an inactive call. Rows were chosen to be rich in hits. Some 2.8% of all compounds tested hit in one or more screens of this group.

CCC(=O)NC1=C(NC(C)c2ccccc2)C(=O)c2ccccc2C1=O (centres undefined)	none
COc1ccccc1-c1nnc(NC(=O)c2ccc(S(=O)(=O)N(C)Cc3ccccc3)cc2)o1	DRD3 antagonist -78
COc1cc(C2CC(=O)Oc3c(C(CCN4CCCC(C)C4)c4ccc(N(C)C)cc4)c(OC)cc(OC)c32)cc(OC)c1OC (centres undefined)	DRD3 antagonist -71
COc1cc(/C=C/c2ccc3cccc(OC)c3n2)cc(OC)c1OC	none (no result: pAkt inh, DRD3 antagonist, D3 ag, PI4K2A inh, RGS4 inh)
COC1=C(Br)C(=O)c2nc(C)ccc2C1=O	DRD3 antagonist -119, PI4K2A inh inconclusive (no result: RGS4 inh)
COCCNC(=O)C1CCCN(C(=O)c2ccc3ccccc3n2)CC1 (centres undefined)	D3 ag 54 (no result: RGS4 inh)
O=c1cc(CSc2n[nH]c(-c3ccccc3)n2)nc2sc3c(n12)CCCC3	none (no result: pAkt inh, DRD3 antagonist, D3 ag, PI4K2A inh, RGS4 inh)
COc1ccc(OCc2nc3c4c(C)c(C)n(CCCN(C)C)c4ncn3n2)cc1	none (no result: pAkt inh, DRD3 antagonist, D3 ag, PI4K2A inh, RGS4 inh)
CC(=O)Nc1ccc2nc(SCc3ccc(Cl)cc3)sc2c1	none (no result: pAkt inh, DRD3 antagonist, D3 ag, PI4K2A inh, RGS4 inh)
COc1[nH]c2ccc(F)cc2c1C(=O)OCC1CCN(CCNS(C)(=O)=O)CC1	DRD3 antagonist -55.2
O=C(O)c1cnc(-c2ccccc2)nc1Sc1cccc(Cl)c1	DRD3 antagonist inconclusive
O=c1oc(Nc2ccc(F)cc2)nc2ccccc12	PI4K2A inh -57
Cc1cccc(/C=C(\C#N)c2nc3ccccc3c(=O)[nH]2)c1	D3 ag 34.1 (no result: pAkt inh, DRD3 antagonist)
CCOC(C(=O)N(CC)CC(=O)NCc1cccs1)(c1ccccc1)c1ccccc1	none (no result: pAkt inh, DRD3 antagonist, D3 ag, PI4K2A inh, RGS4 inh)
O=C(CCC(=O)CCN1CCCCC1)CCN1CCCCC1	DRD3 antagonist -66.7
Clc1ccc2nc(-c3ccco3)c(Cc3ccsc3)n2c1	DRD3 antagonist -53.3 (no result: RGS4 inh)
Cc1cc(C)c(NC(=O)CN2CCN(c3ccccc3)CC2)c(Cl)c1	none (no result: pAkt inh, DRD3 antagonist, D3 ag, PI4K2A inh, RGS4 inh)
CN(C)c1ccc2nc3ccc(=[N+](C)C)cc-3sc2c1	DRD3 antagonist -60.4, PI4K2A inh inconclusive
CCC(C)c1ccc(-c2c(C)sc(N)c2C#N)cc1 (centres undefined)	none (no result: pAkt inh, DRD3 antagonist, D3 ag, PI4K2A inh, RGS4 inh)
CCN(CC)CCN(C(=O)c1ccc2c(c1)OCCO2)c1nc2c(Cl)cccc2s1	DRD3 antagonist -63
COCc1ccc(-c2c(-c3ccsc3)oc(=O)c3cc(OC)c(OC)cc23)cc1	D3 ag 42
Cc1cc(CCC(=O)O)c(C)cc1CCC(=O)O	DRD3 antagonist -52.0
CCCC(=O)N1CCC1(C)C(=O)NS(=O)(=O)c1cccc(C)c1 (centres undefined)	D3 ag 93 (no result: RGS4 inh)
COc1ccc(Cc2ccccc2C(=O)O)cc1	none
CCCCC(=O)NC(c1ccc(N(C)C)cc1)c1ccc2cccnc2c1O (centres undefined)	none
Cc1c(/C=N\NC(=O)C2COc3ccc(C(C)(C)C)cc3O2)c2ccccc2n1C (centres undefined)	D3 ag 58.5
CCCc1nc2ccccc2c(C(=O)OCC(=O)NCC(F)(F)F)c1CC	none (no result: pAkt inh, DRD3 antagonist, D3 ag, PI4K2A inh, RGS4 inh)
O=C(Nc1ccc(N2CCOCC2)cc1)c1ccncc1	none
O=c1oc2cc(O)ccc2cc1S(=O)(=O)c1ccccc1	D3 ag 35 (no result: pAkt inh)
Cc1ccccc1NC(=O)C1CCCN(C(=O)Nc2ccc(F)cc2)C1 (centres undefined)	none
CC(C)NC(=O)COc1coc(CN2CCN(c3cccc(Cl)c3)CC2)cc1=O	none
COc1ccc(Cn2c(=O)c3[nH]cnc3n(-c3ccccc3C)c2=O)cc1	none
CNC(=O)c1ccc2c(c1)OCC(=O)N2	none (no result: pAkt inh, DRD3 antagonist, D3 ag, PI4K2A inh, RGS4 inh)
CN1C(=O)N(C)C2(c3ccccc3)N(C)C(=O)NC12c1ccccc1 (centres undefined)	DRD3 antagonist -57
O=[N+]([O-])c1ccc(C(O)CN2CCOCC2)cc1 (centres undefined)	none
CCOC(=O)C(NC(=O)c1ccccc1)(Nc1cc(C)on1)C(F)(F)F (centres undefined)	pAkt inh -129.4%
CCC(=O)Nc1sc2c(c1C#N)CCC2	none
CC1CC(C)(C)N(C(=O)CN2C(=O)c3ccccc3C2=O)c2ccccc21 (centres undefined)	none
